# Several values for one entry are separate records, joined by “and”; a condition that tells them apart may be missing. Equal values may be shown once. Some compounds were tested as several samples or in several runs, with calls that do not always agree. Activity calls are given as the source filed them. A call without a number means that no potency is given here. Unless noted, calls come from the whole dose curve; as a rule, active = well fitted curve in the direction sought with a large enough effect in the repeat runs; inconclusive = weak or mixed curves; inactive = no such curve, though single readings can be large; an effect the other way counts as inactive or inconclusive.
# Tests used:
# [1] = qHTS assay to identify small molecule antagonists of the thyroid receptor (TR) signaling pathway - cell viability counter screen (AID 743064); note: nearly all actives have a fitted effect of over 50% in size; note: potency is the fitted concentration of half-maximal effect
# Method in brief: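 In rat pituitary GH3.TRE-Luc reporter cells co-exposed to compound and 1 nM T3 for 23.5 h, cytotoxicity was assessed with CellTiter-Fluor in the same wells, read by fluorescence.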
# [2] = test system: thyroid hormone receptor (rat, GH3 cells); assay: qHTS assay to identify small molecule agonists of the thyroid receptor (TR) signaling pathway (AID 743066; calls by dose curve)
# [3] = qHTS assay to identify small molecule antagonists of the estrogen receptor alpha (ER-alpha) signaling pathway - cell viability counter screen (AID 743074; calls by dose curve;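 note: HEK293 cells carrying ER-alpha-UAS-bla reporter stimulated with 17beta-estradiol; nearly all actives have a fitted effect of over 45% in size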; note: potency is the fitted concentration of half-maximal effect)
# [4] = qHTS assay to identify small molecule antagonists of the estrogen receptor alpha (ER-alpha) signaling pathway using the BG1 cell line - cell viability counter screen (AID 743081);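 note: compound given together with 17beta-estradiol as the ER stimulus; nearly all actives have a fitted effect of over 45% in size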; note: potency is the fitted concentration of half-maximal effect
# Aromatase (Homo sapiens) = Aromatase (Homo sapiens) (UniProt P11511); assay: qHTS assay to identify aromatase inhibitors (AID 743083); note: nearly all actives have a fitted effect of over 55% in size; note: potency is the fitted concentration of half-maximal effect
# Aromatase (Homo sapiens), sequence (P11511 whole entry, looked up): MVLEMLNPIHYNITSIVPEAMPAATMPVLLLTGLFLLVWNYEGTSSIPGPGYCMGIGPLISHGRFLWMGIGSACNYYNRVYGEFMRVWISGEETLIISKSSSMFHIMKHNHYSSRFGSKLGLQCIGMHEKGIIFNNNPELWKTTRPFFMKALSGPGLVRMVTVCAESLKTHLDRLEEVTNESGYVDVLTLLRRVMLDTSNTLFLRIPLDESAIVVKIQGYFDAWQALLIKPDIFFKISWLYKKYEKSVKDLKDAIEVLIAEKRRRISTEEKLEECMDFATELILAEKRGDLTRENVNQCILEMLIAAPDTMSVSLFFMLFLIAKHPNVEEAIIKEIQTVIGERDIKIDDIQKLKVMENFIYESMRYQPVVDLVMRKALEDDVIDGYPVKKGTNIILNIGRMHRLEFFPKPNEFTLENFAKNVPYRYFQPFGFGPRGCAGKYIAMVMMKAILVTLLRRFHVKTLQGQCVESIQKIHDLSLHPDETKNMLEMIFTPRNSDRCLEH
# [5] = qHTS assay to identify aromatase inhibitors - cell viability counter screen (AID 743084);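 note: cells stimulated with testosterone during compound exposure; nearly all actives have a fitted effect of over 55% in size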; note: potency is the fitted concentration of half-maximal effect
# [6] = target: Aryl hydrocarbon receptor (Homo sapiens) (UniProt P35869); assay: qHTS assay to identify small molecule that activate the aryl hydrocarbon receptor (AhR) signaling pathway (AID 743085); note: nearly all actives have a fitted effect of over 15% in size; note: potency is the fitted concentration of half-maximal effect;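 for activation: HG2L7.5c1 human HepG2 liver cells with stably integrated DRE-driven firefly reporter; series mostly up to about 70 µM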
# Aryl hydrocarbon receptor (Homo sapiens), sequence (P35869 whole entry, looked up): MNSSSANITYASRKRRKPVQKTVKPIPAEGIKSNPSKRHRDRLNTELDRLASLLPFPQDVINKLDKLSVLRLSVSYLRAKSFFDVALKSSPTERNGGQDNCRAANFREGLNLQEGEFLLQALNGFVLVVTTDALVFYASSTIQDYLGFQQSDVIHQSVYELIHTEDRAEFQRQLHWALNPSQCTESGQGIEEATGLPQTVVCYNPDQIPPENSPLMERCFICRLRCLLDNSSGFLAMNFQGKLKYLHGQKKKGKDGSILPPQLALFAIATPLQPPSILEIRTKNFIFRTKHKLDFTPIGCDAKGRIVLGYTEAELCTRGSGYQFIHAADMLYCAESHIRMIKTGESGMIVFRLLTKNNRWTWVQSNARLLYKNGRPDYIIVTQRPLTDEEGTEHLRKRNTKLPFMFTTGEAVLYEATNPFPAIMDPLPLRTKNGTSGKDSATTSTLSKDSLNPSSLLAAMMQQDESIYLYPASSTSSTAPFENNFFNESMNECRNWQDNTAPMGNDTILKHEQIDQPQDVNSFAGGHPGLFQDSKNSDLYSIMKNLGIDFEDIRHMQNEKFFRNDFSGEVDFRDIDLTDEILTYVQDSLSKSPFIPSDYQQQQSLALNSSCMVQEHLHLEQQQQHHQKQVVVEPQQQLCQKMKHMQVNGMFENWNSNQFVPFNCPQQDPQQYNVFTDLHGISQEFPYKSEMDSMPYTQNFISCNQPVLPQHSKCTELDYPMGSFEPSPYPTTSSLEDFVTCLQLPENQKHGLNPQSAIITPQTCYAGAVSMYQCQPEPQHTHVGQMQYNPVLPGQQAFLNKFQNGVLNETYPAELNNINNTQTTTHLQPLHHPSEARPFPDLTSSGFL
# Method in brief: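 AhR agonist activity is inferred from enhanced light output of a DRE-controlled firefly luciferase reporter in HepG2 cells, measured with ONE-Glo following 24 h treatment at 37C.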
# [7] = qHTS assay to identify small molecule that activate the aryl hydrocarbon receptor (AhR) signaling pathway - cell viability counter screen (AID 743086); note: nearly all actives have a fitted effect of over 45% in size; note: potency is the fitted concentration of half-maximal effect
# Method in brief: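 HepG2-AhR-luc (HG2L7.5c1) cells, 4000/well, were preincubated 5 h at 37C, exposed to compound in qHTS format for 24 hr at 37C, then given CellTiter-Fluor for 30 min; viability was read as fluorescence in the reporter wells.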
# [8] = qHTS assay to identify small molecule antagonists of the peroxisome proliferator-activated receptor gamma (PPARg) signaling pathway - cell viability counter screen (AID 743194); note: nearly all actives have a fitted effect of over 55% in size; note: potency is the fitted concentration of half-maximal effect
# Method in brief: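 PPARg-UAS-bla HEK293H cells were plated, rested 5 h at 37 C, then treated with compounds plus rosiglitazone (50 nM final) for 17 h at 37 C; viability was then read by CellTiter-Glo luminescence after 30 min at room temperature.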
# [9] = qHTS assay for small molecule agonists of the antioxidant response element (ARE) signaling pathway (AID 743202; active = well fitted activation curve with a large enough effect in the signal ratio in the repeat runs, not every such curve was filed as active; inconclusive = weak or mixed curves, or effect the other way; inactive = no such curve, though single readings can be large or run the other way; the % refers to the signal ratio; note: potency is the fitted concentration of half-maximal effect)
# Method in brief: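 Following a 16 h, 37 C exposure of reporter HepG2 cells (ARE-driven beta-lactamase, 2,000 cells/well) to compounds, FRET substrate was applied for 2 h at room temperature and fluorescence intensity recorded.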
# [10] = qHTS assay for small molecule activators of the heat shock response signaling pathway - cell viability counter screen (AID 743209); note: nearly all actives have a fitted effect of over 50% in size; note: potency is the fitted concentration of half-maximal effect
# Method in brief: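 Cytotoxicity counter screen run in the same wells as the heat-shock bla reporter assay: HeLa HSE-bla cells, 5 h compound exposure at 37 C, viability read by CellTiter-Glo luminescence.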
# [11] = qHTS assay to identify small molecule antagonists of the thyroid receptor (TR) signaling pathway (AID 743065); note: nearly all actives have a fitted effect of over 55% in size; note: potency is the fitted concentration of half-maximal effect
# Method in brief: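 GH3.TRE-Luc rat pituitary cells carrying two TR response elements driving luciferase were plated for 4 h, given compound plus 1 nM T3 (final), and incubated 23.5 h at 37 C. ONE-Glo luminescence measured reporter inhibition; CellTiter-Fluor fluorescence tracked cytotoxicity.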
# [12] = qHTS assay for small molecule agonists of the antioxidant response element (ARE) signaling pathway - cell viability counter screen (AID 743203; calls by dose curve; note: nearly all actives have a fitted effect of over 55% in size; note: potency is the fitted concentration of half-maximal effect)
# Method in brief: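 Viability counter screen: CellTiter-Glo luminescence, read after 30 min at room temperature, in ARE-bla HepG2 wells. Compound exposure lasted 16 h at 37C/5% CO2, following a 5 h pre-incubation of the cells after plating.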
# [13] = qHTS assay for small molecule activators of the heat shock response signaling pathway (AID 743210; active = well fitted activation curve with a large enough effect in the signal ratio in the repeat runs, with a control signal flat, not every such curve was filed as active; inconclusive = weak or mixed curves; the % refers to the signal ratio; note: series mostly up to about 63 µM)
# Method in brief: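 Heat shock element–beta-lactamase HeLa reporter cells; qHTS with compounds for 5 h at 37 C; detection by FRET substrate fluorescence after 2.5 h at RT.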
# [14] = target: Peroxisome proliferator-activated receptor gamma (Homo sapiens) (UniProt P37231); assay: qHTS assay to identify small molecule agonists of the peroxisome proliferator-activated receptor gamma (PPARg) signaling pathway (AID 743094; active = well fitted activation curve with a large enough effect in the signal ratio in the repeat runs, not every such curve was filed as active; inconclusive = weak or mixed curves, or effect the other way; inactive = no such curve, though single readings can be large or run the other way; the % refers to the signal ratio; note: potency is the fitted concentration of half-maximal effect)
# Peroxisome proliferator-activated receptor gamma (Homo sapiens), sequence (P37231 whole entry, looked up): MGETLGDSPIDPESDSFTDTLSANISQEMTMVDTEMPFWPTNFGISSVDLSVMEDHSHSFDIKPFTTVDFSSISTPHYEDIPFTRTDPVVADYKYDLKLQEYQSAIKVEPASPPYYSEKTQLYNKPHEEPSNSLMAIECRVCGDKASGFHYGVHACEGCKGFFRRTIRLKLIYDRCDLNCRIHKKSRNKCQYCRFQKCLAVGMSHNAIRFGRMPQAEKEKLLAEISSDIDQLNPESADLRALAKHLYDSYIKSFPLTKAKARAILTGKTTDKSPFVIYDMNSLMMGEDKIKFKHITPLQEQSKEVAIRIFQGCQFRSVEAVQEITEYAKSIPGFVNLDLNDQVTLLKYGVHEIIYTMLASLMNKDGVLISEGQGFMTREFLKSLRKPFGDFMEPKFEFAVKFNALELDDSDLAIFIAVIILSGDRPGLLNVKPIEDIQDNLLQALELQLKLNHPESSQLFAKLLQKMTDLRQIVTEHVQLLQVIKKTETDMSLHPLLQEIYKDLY
# Method in brief: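 Agonist activity was taken from a beta-lactamase reporter (FRET substrate, 1 h at room temperature) in HEK293H cells carrying a PPARg UAS-bla construct. Compounds in DMSO were incubated 17 h at 37C after a 5 h cell pre-incubation.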
# [15] = target: Estrogen receptor (Homo sapiens) (UniProt P03372); assay: qHTS assay to identify small molecule antagonists of the estrogen receptor alpha (ER-alpha) signaling pathway (AID 743069; active = well fitted curve in the direction sought with a large enough effect in the signal ratio in the repeat runs, not every such curve was filed as active; inconclusive = weak or mixed curves, or effect the other way; inactive = no such curve, though single readings can be large or run the other way; the % refers to the signal ratio)
# Estrogen receptor (Homo sapiens), sequence (P03372 whole entry, looked up): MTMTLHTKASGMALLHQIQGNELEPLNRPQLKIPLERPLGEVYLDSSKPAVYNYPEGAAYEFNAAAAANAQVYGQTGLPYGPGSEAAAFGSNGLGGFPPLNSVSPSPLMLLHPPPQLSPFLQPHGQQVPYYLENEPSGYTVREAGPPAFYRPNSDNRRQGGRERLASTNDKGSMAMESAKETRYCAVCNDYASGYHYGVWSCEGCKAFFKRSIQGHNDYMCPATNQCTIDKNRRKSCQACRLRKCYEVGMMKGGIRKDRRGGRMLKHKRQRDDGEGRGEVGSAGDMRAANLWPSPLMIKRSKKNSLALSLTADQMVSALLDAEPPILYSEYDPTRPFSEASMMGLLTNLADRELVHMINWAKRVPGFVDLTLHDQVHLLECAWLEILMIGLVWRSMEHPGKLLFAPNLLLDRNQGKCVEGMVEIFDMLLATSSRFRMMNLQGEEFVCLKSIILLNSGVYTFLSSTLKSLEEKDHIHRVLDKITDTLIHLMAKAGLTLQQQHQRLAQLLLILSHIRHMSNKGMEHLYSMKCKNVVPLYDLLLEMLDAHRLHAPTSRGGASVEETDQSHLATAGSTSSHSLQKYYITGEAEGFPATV
# Method in brief: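 A 17beta-estradiol challenge was applied right after compound transfer to ER-alpha-UAS-bla HEK293 cells previously kept in charcoal-stripped serum. Plates stood 18 hr at 37C and 5% CO2; fluorescence was read following 2 hr FRET substrate loading at room temperature.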
# [16] = target: Estrogen receptor (Homo sapiens) (UniProt P03372); assay: qHTS assay to identify small molecule agonists of the estrogen receptor alpha (ER-alpha) signaling pathway (AID 743075; calls by dose curve;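 note: HEK293 GripTite cells with ER-alpha and UAS-driven beta-lactamase reporter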; note: potency is the fitted concentration of half-maximal effect)
# [17] = target: Estrogen receptor (Homo sapiens) (UniProt P03372); assay: qHTS assay to identify small molecule agonists of the estrogen receptor alpha (ER-alpha) signaling pathway using the BG1 cell line (AID 743079); note: nearly all actives have a fitted effect of over 20% in size; note: potency is the fitted concentration of half-maximal effect
# [18] = qHTS assay to identify small molecule antagonists of the estrogen receptor alpha (ER-alpha) signaling pathway using the BG1 cell line (AID 743080; calls by dose curve;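 note: BG1 cells stimulated with 17beta-estradiol alongside compound; nearly all actives have a fitted effect of over 25% in size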; note: potency is the fitted concentration of half-maximal effect)
# Method in brief: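 Luciferase inhibition measured with ONE-Glo after 30 min at RT in BG1Luc4E2 cells given test compounds and 17beta-estradiol for 21.5 h at 37 C; CellTiter-Fluor viability read in the same wells beforehand.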
# [19] = target: Peroxisome proliferator-activated receptor gamma (Homo sapiens) (UniProt P37231); assay: qHTS assay to identify small molecule antagonists of the peroxisome proliferator-activated receptor gamma (PPARg) signaling pathway (AID 743191; calls by dose curve; note: series mostly up to about 63 µM; nearly all actives have a fitted effect of over 30% in size)
# Method in brief: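 GeneBLAzer PPARg UAS-bla HEK293H cells carrying a UAS-driven beta-lactamase reporter were plated at 3000 cells/well, preincubated 5 h at 37C, then given compound for 17 h at 37C; LiveBLAzer B/G FRET substrate was read after 1 h at room temperature.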
Structure (SMILES),Potency [1],Potency [2],Potency [3],Potency [4],Potency (Aromatase (Homo sapiens)),Potency [5],Potency [6],Potency [7],Potency [8],Potency [9],Potency [10],Potency [11],Potency [12],Potency [13],Potency [14],Potency [15],Potency [16],Potency [17],Potency [18],Potency [19]
CCCN[C@H]1CCc2nc(N)sc2C1,inactive,inactive,inactive,inactive,inactive,inactive,inactive,inactive,inactive,inactive,inactive,–,–,–,–,–,–,–,–,–
COc1ccc(CCN2CCC(Nc3nc4ccccc4n3Cc3ccc(F)cc3)CC2)cc1,5.31 µM (active) and 1.25 µM (active),inactive,12.6 µM (active),55.7 µM (active),6.25 µM (active),26.6 µM (active) and 12.5 µM (active),inactive,23.7 µM (active) and 9.9 µM (active),4.46 µM (active) and 26.6 µM (active),–,17.8 µM (active) and inactive,5.96 µM (active) and 1.57 µM (active),6.25 µM (active) and 26.6 µM (active),inactive,–,–,–,–,–,–
Cc1occc(=O)c1OC(=O)C(C)C,inactive,inactive,inactive,inactive,inactive,inactive,inactive,inactive,inactive,–,inactive,inactive,inactive,inactive,–,–,–,–,–,–
CCOC(=O)C(C)C(C)=O (stereo unspecified),inactive,inactive,inactive,inactive,inactive,inactive,inactive,inactive,inactive,inactive,inactive,inactive,inactive,–,–,–,–,–,–,–
CCCCCCCCCCCC[N+](C)(C)C,17.2 µM (active) and 13.7 µM (active) and 15.4 µM (active),–,inactive and 54.9 µM (active),60.9 µM (active),24.3 µM (active) and 17.2 µM (active) and 21.7 µM (active),inactive,inactive,inactive,–,8.61 µM (active),–,9.66 µM (active) and 6.86 µM (active) and 7.7 µM (active),–,inactive,inactive,–,–,–,–,–
O=C(O)CCc1ccccc1,inactive,inactive,inactive,inactive,–,–,–,inactive,inactive,inactive,inactive,inactive,–,inactive,–,–,–,–,–,–
c1cnc2cc3c(cc2n1)C1CNCC3C1,inactive,inactive,inactive,inactive,inactive,inactive,inactive,–,inactive,inactive,inactive,–,–,inactive,inactive,inactive,inactive,inactive,–,–
Cc1c(O)cccc1C(=O)N[C@@H](CSc1ccccc1)[C@H](O)CN1C[C@H]2CCCC[C@H]2C[C@H]1C(=O)NC(C)(C)C,5.31 µM (active) and 2.11 µM (active),inactive,53.5 µM (active),18.8 µM (active) and 26.6 µM (active),26.6 µM (active) and 23.7 µM (active),7.5 µM (active) and 2.98 µM (active),inactive,13.3 µM (active) and 11.9 µM (active),21.3 µM (active) and 26.6 µM (active),–,inactive,–,–,–,–,–,–,–,–,–
CCCCCCC(O)CCCCCCCCCCC(=O)O (stereo unspecified),inactive,inactive,–,–,inactive,inactive,inactive,inactive,21.9 µM (active),–,inactive,inactive,–,inactive,–,–,–,–,–,–
Nc1nc(=S)c2[nH]cnc2[nH]1,inactive,inactive,–,inactive,inactive,inactive,inactive and 61.1 µM (active),inactive,2.98 µM (active),4.73 µM (active),inactive,inactive,3.86 µM (active),inactive,–,–,19 µM [activator] (active) and inactive,21.1 µM (active) and inactive,inactive and 750 nM (active),–
O=Nc1ccc(Nc2ccccc2)cc1,5.48 µM (active) and 6.86 µM (active),inactive,–,inactive,–,27.4 µM (active),–,inactive,19.6 µM (active) and 43.6 µM (active),3.06 µM (active),34.7 µM (active),4.35 µM (active) and 5.45 µM (active),inactive,–,15.5 µM (active),–,12.4 µM [inconclusive] (active) and 55 µM [activator] (active),68.6 µM (active),–,–
CC[C@H]1CN2CCc3cc(OC)c(OC)cc3[C@@H]2C[C@@H]1C[C@H]1NCCc2cc(OC)c(OC)cc21,84.1 nM (active) and 97.2 nM (active),inactive,inactive,9.72 µM (active),237 nM (active) and 244 nM (active),9.72 µM (active),inactive,–,–,–,2.46 µM (active) and 10.6 µM (active),37.6 nM (active) and 38.7 nM (active),24.4 µM (active),inactive,–,–,–,–,–,–
CCCCCC(=O)O[C@]1(C(C)=O)CC[C@H]2[C@@H]3CCC4=CC(=O)CC[C@]4(C)[C@H]3CC[C@@]21C,18.8 µM (active),inactive,–,inactive,inactive and 54.1 µM (active),inactive,inactive,inactive,–,–,inactive,10.6 µM (active) and 19.2 µM (active),54.1 µM (active),–,inactive,–,inactive,–,–,–
Cc1cccc([N+](=O)[O-])c1C(=O)O,inactive,inactive,inactive,inactive,inactive,inactive,inactive,inactive,inactive,inactive,inactive,–,inactive,inactive,inactive,inactive,inactive,inactive,–,inactive
